Screening data (PubChem BioAssay)
LmPK inhibitor: qHTS Assay for Inhibitors of Leishmania Mexicana Pyruvate Kinase (LmPK). Q27686. purified LmPK, Kinase-Glo ATP luminescence, 1 h. Potency, µM (doses to about 57.5 µM), inactives show top-dose activity change, negative = inhibition, actives largely listed as inhibitors. hit rate 0.37% among 290,000. AID 1721, 2009; also: potency is read from the fitted curve at half-maximal effect; % is scaled to controls: 0 for no effect and ±100 for the full control effect
Target sequence (Q27686 whole entry, looked up): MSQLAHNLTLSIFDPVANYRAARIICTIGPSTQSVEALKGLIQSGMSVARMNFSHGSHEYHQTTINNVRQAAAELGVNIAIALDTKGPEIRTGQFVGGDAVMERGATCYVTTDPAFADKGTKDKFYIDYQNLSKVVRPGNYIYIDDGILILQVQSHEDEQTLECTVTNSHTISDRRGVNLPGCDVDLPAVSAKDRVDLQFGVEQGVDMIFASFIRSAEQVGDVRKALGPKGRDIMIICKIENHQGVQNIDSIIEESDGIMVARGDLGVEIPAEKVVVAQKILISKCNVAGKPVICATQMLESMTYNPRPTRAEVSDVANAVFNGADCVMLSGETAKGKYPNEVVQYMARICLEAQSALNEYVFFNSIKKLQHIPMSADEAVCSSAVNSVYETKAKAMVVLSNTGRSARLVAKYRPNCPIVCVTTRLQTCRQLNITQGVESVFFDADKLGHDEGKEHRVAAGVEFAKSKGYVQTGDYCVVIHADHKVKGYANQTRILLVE
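qHTS format; LmPK 0.1 nM; substrates PEP 0.5 mM and ADP 0.1 mM. One-hour room-temperature incubation, then coupled luciferase luminescence; 0.5 nM enzyme wells mark activation.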
Shiga toxin inh: A qHTS for Small Molecule Inhibitors of Shiga Toxin. Vero cells, Shiga toxin protein synthesis inhibition reporter. inhibition, % at 38.7 µM. hit rate 9.2% among 290,000; in the data active = inhibition mostly above about 28%, no sharp cut-off; inactive = mostly below about 43%; also: 0% is about no effect
Tb PYK inh: qHTS of Trypanosoma Brucei Inhibitors; pyruvate kinase (Trypanosoma brucei), Q57TT1; TbPYK enzyme, Kinase-Glo Plus ATP luminescence, 45 min; Potency, µM (titrated, usually from 76.8 µM), without a hit: at the top dose activity, negative = inhibition, hits mostly inhibitors; hit rate 0.12% among 410,000; AID 624173, 2012; also: potency is read from the fitted curve at half-maximal effect; % is scaled to controls: 0 for no effect and ±100 for the full control effect; nearly all actives have a fitted effect of over 50% in size
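Luminescent Kinase-Glo Plus end-point after 45 min room-temperature reaction of T. brucei pyruvate kinase started with 130 uM ADP (final). Buffer TEA 50 mM pH 7.2 with KCl, MgCl2, BSA, Tween-20; titration-based qHTS with fitted concentration-effect curves.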
Cycloheximide cs: Cycloheximide Counterscreen for Small Molecule Inhibitors of Shiga Toxin; cell reporter, cycloheximide protein synthesis inhibition counterscreen; max response, %; hit rate 12% among 300,000; in the data active = max response mostly above about 13%, no sharp cut-off; inactive = mostly below about 14%; also: read at 38.3 µM for the half of the compounds with a filed dose; 0% is about no effect
Giardia FBPA inh: qHTS Assay for Inhibitors of Fructose-1,6-bisphosphate Aldolase from Giardia Lamblia; Potency, µM (highest dose often 59.6 µM), for the others: at the top dose activity, negative = inhibition, hits mostly inhibitors; AID 2451, 2010; A8B2U2; purified Giardia FBPA; hit rate 0.71% among 290,000; also: potency is read from the fitted curve at half-maximal effect; % is scaled to controls: 0 for no effect and ±100 for the full control effect; nearly all actives have a fitted effect of over 55% in size
Target sequence (A8B2U2 whole entry, looked up): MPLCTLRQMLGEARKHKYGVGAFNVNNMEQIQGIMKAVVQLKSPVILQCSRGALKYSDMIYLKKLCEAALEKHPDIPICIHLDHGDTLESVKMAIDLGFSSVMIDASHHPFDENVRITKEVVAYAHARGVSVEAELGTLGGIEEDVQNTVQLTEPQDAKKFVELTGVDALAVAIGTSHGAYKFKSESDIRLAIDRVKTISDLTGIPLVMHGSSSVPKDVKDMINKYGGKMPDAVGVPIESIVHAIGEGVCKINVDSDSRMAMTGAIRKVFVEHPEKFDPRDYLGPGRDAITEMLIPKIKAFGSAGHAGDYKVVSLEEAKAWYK
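Giardia FBPA (40 nM reagent) was preincubated 10 min at RT with compound (up to 57.5 uM final), then substrate plus GAPDH/TPI/NAD/arsenate coupling system with diaphorase/resazurin was added; resorufin fluorescence (525/598 nm) was read after 20 min.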
Sm TGR inh: qHTS Assay for the Inhibitors of Schistosoma Mansoni Peroxiredoxins; purified TGR, DTNB reduction, TNB absorbance 405 nm; AID 485364, 2010; Potency, µM (highest dose often 114 µM), for inactives: at the highest dose activity change, negative = inhibition, usual class: inhibitors; hit rate 3% among 360,000; also: potency is read from the fitted curve at half-maximal effect; % is scaled to controls: 0 for no effect and ±100 for the full control effect; nearly all actives have a fitted effect of over 60% in size
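TGR 20 nM + NADPH 100 uM (dispensed conc.), cpd preinc 15 min RT; start with NADPH (500 uM addition) then DTNB (15 mM addition). Kinetic TNB absorbance, 405 nm filter. Four-parameter Hill fit across titration.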
* hit, by the source's call; i = inactive; ? = inconclusive; · = not tested or not shown; + = active, no number; ! = not confirmed by another sample; [ ] = remark or other dose. Many of the other results were omitted from the sample, so hits are more common in it than they were. Unless noted, calls follow the shape of the dose curve; as a rule, active = well fitted curve in the direction sought with a large enough effect; inconclusive = small, poorly fitted or top-dose-only effect, or another doubt; inactive = no such curve, though single readings can be large; an effect the other way counts as inactive or inconclusive.

SMILES | LmPK inhibitor | Shiga toxin inh | Tb PYK inh | Cycloheximide cs | Giardia FBPA inh | Sm TGR inh
Cc1nn(C(=O)c2cccc([N+](=O)[O-])c2C)c(C)c1S(=O)(=O)N1CCOCC1 | · | · | 2.3% | · | · | -4.9%
CCCSc1nc(O)c(C2OC(=O)c3c2ccc(OC)c3OC)c(=O)n1C (stereo not drawn) | -11.8% | 13.7 | 0.9% | -4.0 | 4.6% | ?
COc1ccc(C2C=C(c3ccccc3)Nc3ncnn32)cc1 (stereo not drawn) | 1.0% | 9.1 | -13.3% | 1.6 | -7.3% | 31.6µM*
Cc1ccc(-n2nnc3c(SCC(=O)NCc4ccco4)ncnc32)cc1 | -4.5% | 17.0 | 1.5% | 5.2 | 2.5% | -26.0%
Cc1cc(NC(=O)COc2cccc(Oc3ccccc3)c2)no1 | 0.3% | -4.8 | -6.3% | -2.8 | -0.3% | 8.8%
CCCn1c(=O)c2sccc2n2c(CCCC(=O)Nc3ccccc3F)nnc12 | · | · | 1.4% | · | · | 0.5%
C/C(=N\NC(=O)c1cccc(S(=O)(=O)N2CCCC2)c1)c1ccc(C)cc1 | · | · | 0.4% | · | · | 0.7%
CCCC(=O)c1ccc(N2CCC(C)CC2)c(F)c1 | 1.5% | 60.3* | -32.6% | 42.7* | 3.9% | 6.5%
CCCOc1cccc(C2C(C(=O)c3ccc(C)o3)=C(O)C(=O)N2CCN2CCOCC2)c1 (stereo not drawn) | 6.6% | -4.8 | -8.0% | 0.8 | -0.1% | ?
Cc1cccc(CSc2ncc(CO)n2C)c1 | -7.7% | 17.1 | -5.5% | 20.3* | -11.6% | -30.3%
CC(=O)Nc1cccc(-c2csc(NCc3ccco3)n2)c1 | -0.2% | 51.0* | -0.7% | 17.5 | -19.1% | 24.1%
CC(C)c1ccc(NC(=O)Cn2c(=O)n(CC3CCC(C(=O)NCCc4ccccc4)CC3)c(=O)c3ccccc32)cc1 (stereo not drawn) | · | · | -4.5% | · | · | 1.2%
O=C(O)[C@@H]1C[C@H](C(=O)O)N1 | · | -3.2 | · | 8.4 | -2.9% | ·
Cc1cc(C)c(/C=C/c2onc(C)c2S(=O)(=O)N2CCC(C(=O)N3CCN(c4ccc(Cl)cc4)CC3)CC2)c(C)c1 | · | · | 2.5% | · | · | 6.5%
Brc1ccc(NCc2cccc3ccccc23)nc1 | 2.2% | 31.0 | · | 26.5* | -10.2% | 1.2%
O=C1CC(/C=C/c2ccco2)=Nc2ccccc2N1 | 1.6% | -10.3 | -10.4% | -2.4 | -12.1% | 44.7µM*
COC(=O)c1cccc(CN2C(=O)SC(Nc3ccc(Br)cc3)C2=O)c1 (stereo not drawn) | · | · | 0.2% | · | · | 1.4%
Cc1ccc(C(=O)N2CCN(c3ccc(NC(=S)NC(=O)c4cccs4)cc3)CC2)cc1 | -2.1% | 12.7 | -5.5% | -2.2 | -0.6% | 9.5%
N#Cc1nc(COc2ccccc2F)oc1NCc1ccc(F)cc1 | 6.5% | 64.5* | -4.7% | 35.3* | -0.4% | 25.1µM*
COc1ccc(-n2ccnc2SCC(=O)Nc2ccc3c(c2)OCO3)cc1 | · | · | -5.0% | · | · | 5.7%
Cc1ccc(OCC(=O)c2c[nH]c3ccccc23)c([N+](=O)[O-])n1 | -0.1% | 80.6* | 3.9% | 51.2* | -11.2% | -24.2%
CC(C)[C@H](CO)Nc1nc(Nc2cccc(Cl)c2)c2ncn(C(C)C)c2n1 | · | · | · | · | -6.0% | ·
COc1ccc(-c2nc(SCC(=O)NC3CCCCC3)n[nH]2)cc1 | -6.4% | 20.3 | -3.3% | 23.6* | · | 1.2%
Cc1cc(C(=O)OCC(=O)NC(C)c2ccccc2)c(C)o1 (stereo not drawn) | 0.2% | -18.1 | 3.7% | 0.4 | 5.3% | 68.9%
CCc1cc(C(=O)COc2ccccc2F)c(O)cc1O | 0.8% | 15.8 | 11.6% | 27.6* | 24.5% | 2.9%
SMILES | LmPK inhibitor | Shiga toxin inh | Tb PYK inh | Cycloheximide cs | Giardia FBPA inh | Sm TGR inh
COc1cc(C(C)=O)ccc1Oc1ncnc2c1cnn2-c1ccc(C)c(C)c1 | 4.7% | 62.8* | -7.0% | 32.2* | 11.8% | -13.4%
Cc1ccc([C@H]2C[C@@H](O)[C@H](n3cc(-c4ccc(F)cc4)nn3)CN2C(=O)c2cccs2)cc1 | · | · | -2.6% | · | · | ·
O=C(Nc1ccc(N2CCOCC2)nc1)c1ccc(F)cc1 | -3.9% | 47.9* | -1.9% | 41.1* | -6.6% | 4.1%
CC(=O)Nc1ccc(C2CC(c3ccc(Cl)cc3)=NN2c2ccccc2)cc1 (stereo not drawn) | 0.0% | -4.9 | -9.3% | 8.9 | 14.1% | -3.9%
O=C(CSc1ncnc2c1cnn2-c1ccccc1)Nc1ccccc1 | 0.2% | -6.5 | 8.6% | -2.6 | 5.9% | -0.6%
COCc1c(C(=O)NC2CCCCC2)sc2cccc(F)c12 | · | · | 1.7% | · | · | 4.7%
Cc1cc(C)cc(Nc2cc(C(=O)NCc3ccccc3)c3ccccc3n2)c1 | · | · | 1.8% | · | · | 35.5µM*
COc1ccc(-c2nc3ccccn3c2C=O)cc1 | -29.9% | 69.6* | -0.1% | 45.3* | 0.2% | -4.6%
O=C(CSc1nc2ccccc2o1)Nc1ccc(Cl)cc1 | 2.5% | 83.5* | 0.0% | 21.6* | 0.5% | 19.3%
CC(=O)Nc1cccc(C(=O)/C=C/c2cccs2)c1 | -7.7% | 81.8* | 14.0% | 54.0* | -2.8% | -18.8%
COCC(=O)N1CCCC(C(=O)c2ccc(-c3ccccc3)cc2)C1 (stereo not drawn) | -7.8% | 11.5 | -1.6% | 11.1* | 6.3% | 28.2µM*
O=C(Nc1nc2cc3c(cc2s1)OCCO3)C1CCCCC1 | · | · | -8.8% | · | · | 0.9%
Cn1nccc1-c1coc2c(C(=O)NCc3ccccc3)cccc12 | · | · | 3.6% | · | · | ·
O=C(/C=C/c1ccccc1)NC(=S)Nc1ccccc1 | -2.6% | · | -2.4% | 25.2* | 1.4% | ?
Cc1ccc(CNC(=O)c2ccc(F)c(S(=O)(=O)N3CCOCC3)c2)cc1 | · | · | 2.1% | · | · | -6.5%
CCc1ccc(NC(=O)CN2C(=O)C(=O)c3ccccc32)cc1 | · | · | 6.4% | · | · | 10.6%
CC(=O)OCOC(=O)CNc1ccccc1OCCOc1ccccc1NCC(=O)OCOC(C)=O | · | -6.7 | · | -10.3 | -8.0% | ·
